# Bioassay records: PubChem, several laboratories
# PTK2B oligo ant: antagonists of Pyk2 self-association, primary screen, Q293 cells, FERM NanoBiT luminescence, HTS | Protein-tyrosine kinase 2-beta (Homo sapiens), Q14289 | active compounds read low | z-score (the deposit names both 25 µM and 10 µM) | 99,000 tested, 0.83% active | AID 1347419, 2020;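 active = Z-score of -3 or lower, scaled per plate to the spread of control and sample wells; inactive = z-score above -3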;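 note: negative z-score means lost luminescence so less FERM oligomerization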
# M1 ag: M1 muscarinic receptor agonists, primary screen, CHO-M1 cells, Fluo-4 calcium, agonist mode; AID 626, 2007; Muscarinic acetylcholine receptor M1; Fluo-4 calcium fluorescence; active compounds read high; B-score at 10 µM; 64,000 tested, 3% active;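 active = fluorescence rise, raw or as B-score row- and column-corrected plate score, outside the 99.7% band of its plate's samples, either direction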
# M1 antag: antagonists of rat M1 muscarinic receptor. Muscarinic acetylcholine receptor M1 (Rattus norvegicus), P08482. CHO-M1 cells, Fluo-4 calcium, ACh EC80 antagonist mode; active compounds read low. B-score at 10 µM. 64,000 tested, 3.4% active;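 active = calcium fluorescence response, raw or row-and-column corrected B-score, differing from the plate sample mean either way at a set confidence level, mostly lower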
# Target sequence (P08482 whole entry, looked up): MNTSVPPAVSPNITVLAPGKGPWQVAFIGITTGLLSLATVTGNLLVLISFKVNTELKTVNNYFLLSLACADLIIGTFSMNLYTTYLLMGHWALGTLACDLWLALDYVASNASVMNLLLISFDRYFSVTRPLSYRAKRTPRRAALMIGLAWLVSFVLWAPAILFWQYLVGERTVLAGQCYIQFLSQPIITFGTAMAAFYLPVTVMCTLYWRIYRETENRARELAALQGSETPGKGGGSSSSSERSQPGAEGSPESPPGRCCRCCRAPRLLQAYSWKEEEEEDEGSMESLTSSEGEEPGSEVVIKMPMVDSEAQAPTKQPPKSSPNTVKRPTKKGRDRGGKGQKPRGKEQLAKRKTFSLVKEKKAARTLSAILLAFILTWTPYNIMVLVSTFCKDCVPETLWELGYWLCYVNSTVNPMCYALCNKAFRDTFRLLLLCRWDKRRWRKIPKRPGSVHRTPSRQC
# Cav32 inh: Cav3.2 calcium influx blockers – cell-based, Fluo-4 calcium fluorescence, FDSS, MLSMR library, primary screen; Voltage-dependent T-type calcium channel subunit alpha-1H (Homo sapiens), O95180; Cav3.2-expressing cells; active compounds read low; B-score at 10 µM; 100,000 tested, 4% active;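 active = single-dose well whose peak fluorescence ratio is a statistical outlier from its plate by either plate-standardised score or position-corrected B-score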
# M1 ag confirm: rat M1 muscarinic receptor agonists, confirmation, CHO-M1 cells, Fluo-4 calcium, duplicate retest | shares compounds with M1 ag | Fluo-4 calcium fluorescence, agonist mode; actives lie on both sides | fluorescence change (max-min) at 10 µM | 1,700 tested, 19% active;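 active = fluorescence change differs from the solvent-only DMSO control mean at a set confidence level in both duplicate runs; inconclusive = differs from solvent-only control mean in just one of two runs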;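 note: an EC20 dose of acetylcholine follows compound addition during the same imaging run; raw fluorescence intensity difference in instrument units with no normalization to controls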
# M4 agonist ctr: agonist activity at rat M4 receptor, confirmation, counter-screen for M1 allosteric modulator project, cell-based, agonist mode; shares compounds with M1 ag; CHO M4/Gqi5 cells, Fluo-4 calcium fluorescence; actives lie on both sides; fluorescence change (max-min) at 10 µM; 1,700 tested, 9% active;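 active = fluorescence change differing from the plate's solvent-only control wells at 99.7% confidence in both duplicates, whether higher or lower; inconclusive = differs from solvent controls in only one of two duplicates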
# M1 antag confirm: rat M1 muscarinic receptor antagonists, confirmation, CHO cells, Fluo-4 calcium, duplicate; shares compounds with M1 antag; ACh EC80 antagonism; active compounds read low; calcium response (max-min fluorescence) at 10 µM; 1,700 tested, 43% active; AID 677, 2007;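 active = calcium response below the same-plate mean of wells given acetylcholine alone at its 80%-effect dose, minus 3 SD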;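 note: raw fluorescence intensity difference in arbitrary instrument units and not normalized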
# mGluR4 antag: human mGluR4 response to M1 antagonist hits, M1 allosteric modulator project, cell-based, antagonist mode, secondary assay 1; shares compounds with M1 antag; AID 678, 2007; fluorescence response (max-min) at 10 µM; CHO-mGluR4 calcium flux, Fluo-4 fluorescence, glutamate EC80; active compounds read low; 1,700 tested, 0.9% active;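 active = fluorescence response below the plate's average for near-maximal glutamate wells, less 3 SD of those wells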;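 note: raw unnormalized fluorescence span taken in the window right after glutamate addition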
# Starred values were filed as active, the others as inactive; ? = inconclusive; · = no result shown. An excerpt weighted towards active compounds, which were near 7.1% of everything screened.
SMILES,PTK2B oligo ant,M1 ag,M1 antag,Cav32 inh,M1 ag confirm,M4 agonist ctr,others
O=C(O)C1CN2CCC1CC2 (stereo not drawn),0.84,13*,-0.16,0.22,233*,-34,
CCN1CCN(Cc2cc(OC)c(OC)cc2[N+](=O)[O-])CC1,·,·,·,0.46,·,·,
Cc1ccc(N2C(=O)/C(=C/N3CCN(C(=O)c4ccco4)CC3)C(=O)NC2=S)cc1C,0.49,·,·,0.031,·,·,
COc1ccc(CC2C(=O)N(C)C(=O)N(C)C2=O)c(OC)c1,0.11,6.5*,-3.6*,·,-3.9,-24,
O=C(O)[C@H]1C[C@@H]1[C@H](NP(=O)(c1ccccc1)c1ccccc1)c1ccccc1,·,·,·,-1.6,·,·,
Nc1c(C(=O)OC2CCCCC2)c2nc3ccccc3nc2n1CC1CCCO1 (stereo not drawn),-0.77,4.1*,0.2,·,-8.5,-46,
COC(=O)C1=C(c2ccc(S(C)(=O)=O)cc2)C[C@@H]2CC[C@H]1N2C(=O)N1CCCCC1,·,·,·,2.3,·,·,
Cc1ccc(S(=O)(=O)NCC2CCC(C(=O)N3CCC4(CC3)OCCO4)CC2)cc1 (stereo not drawn),-1.6,-0.13,0.38,0.027,·,·,
CCCCn1c(NC(=O)c2ccco2)c(C(=O)OCC)c2nc3ccccc3nc21,-1.8,6.6*,-0.37,-2.1,24,?,
CC(C)OC(=O)C1C(=O)NC2(C)CC1c1ccccc1O2 (stereo not drawn),0.34,-0.37,-0.33,0.4,·,·,
CN1CC2=CC(O)CC3Oc4c(O)ccc(c4[C@]23C)C1 (stereo partly drawn),·,·,·,0.66,·,·,
C[N+](C)(C)c1ccccc1,·,·,·,-2.4,·,·,
OC(COCc1ccc(Cl)cc1)CN1CC=C(c2ccccc2)CC1 (stereo not drawn),-0.01,-2.8*,-4*,-6.6*,-6.8,-22,M1 antag confirm=475*;mGluR4 antag=177
Cc1ccc2nc(N3CCC(C(=O)N4CCC5(CC4)OCCO5)CC3)sc2c1,2.4,-0.049,-1*,0.27,·,·,M1 antag confirm=471*;mGluR4 antag=247
COc1ccc2nc(NC(=O)CCc3nc(C4=CCN(C)CC4)no3)sc2c1,·,5.1*,-0.23,·,-1.6,-41,
OC(Cc1ccccc1)(c1ccccc1)C1CN2CCC1CC2 (stereo not drawn),0.53,0.96,-7.2*,-0.62,·,·,M1 antag confirm=55*;mGluR4 antag=274
O=C1CCCC2C3CCCN4CCCC(CN12)C34 (stereo not drawn),·,-2.5*,-0.23,0.6,-11,-45,
CCCCOCCCn1c(N)c(C(=O)OCCOC)c2nc3ccccc3nc21,-1.8,3.2,-4*,0.9,·,·,M1 antag confirm=21*;mGluR4 antag=229
O=C(O)c1cc2ccccc2oc1=O,·,-1.1,-0.34,·,·,·,
CCOC(=O)c1c(C)[nH]c(C(=O)C(Cc2ccccc2)N(C)C)c1C (stereo not drawn),0.35,·,·,·,·,·,
O=C(c1cccs1)C1CN2CCC1CC2 (stereo not drawn),0.37,8.4*,-5.5*,1.4,32,15,
C[C@H]1OC[C@@H](C[N+](C)(C)C)O1,·,48*,-9.7*,-1.8,527*,220*,
Cc1c(N=Cc2c(O)n(Cc3ccc(F)cc3)c(=O)[nH]c2=O)c(=O)n(-c2ccccc2)n1C,-0.59,·,·,-0.82,·,·,
COc1cc(C2NCc3ccccc3-n3cccc32)ccc1O (stereo not drawn),-0.67,-1,-1.1*,-0.82,·,·,M1 antag confirm=554;mGluR4 antag=225
CC(=O)O[C@@H]1[C@H]2CC[C@@H]3[C@]1(C[C@@H](OC(C)=O)[C@@]1(O)C([C@@H]4O[C@@H]4C1(C)C)[C@]3(C)O)C[C@@]2(C)O (stereo partly drawn),·,·,·,0.016,·,·,
SMILES,PTK2B oligo ant,M1 ag,M1 antag,Cav32 inh,M1 ag confirm,M4 agonist ctr,others
COc1ccc2c(c1)c(C(=O)CN1CCC3(CC1)OCCO3)c(C)n2Cc1ccccc1,-0.18,·,·,-1.7,·,·,
CCN1C[C@@]2(COC)C3[C@@H](OC)[C@H]4[C@@H]1[C@@]3(C1C[C@H]3[C@H](OC(C)=O)C1[C@]4(OC(C)=O)C[C@H]3OC)[C@@H](OC)C[C@H]2OC(C)=O (stereo partly drawn),·,·,·,0.28,·,·,
CN1CCC(OC(=O)C2c3ccccc3Oc3ccccc32)CC1,-0.05,-0.4,-14*,-1.9,·,·,M1 antag confirm=25*;mGluR4 antag=186
CC(C)CCOC(=O)c1c(N)n(CC2CCCO2)c2nc3ccccc3nc12 (stereo not drawn),-0.09,3.1,0.068,-2.2,·,·,
COc1ccc2c(c1)CC1(CN2C)C(=O)NC(=O)N(CCc2ccccc2)C1=O (stereo not drawn),0.93,-1.7,0.89,-0.25,·,·,
CCOC(=O)C1CCN(/C=C2/C(=O)NC(=O)N(c3ccc(OCC)cc3)C2=O)CC1,0.05,-3.3*,-0.13,-1.5,-7,-23,
Clc1cccc(Cl)c1C1N2CCCN12 (stereo not drawn),-0.01,·,·,0.5,·,·,
CCC(=NCCOc1ccc(Cl)cc1)c1c(O)n(C)c(=O)n(C)c1=O,-0.9,11*,-1,·,-9.8,?,
Cc1c(N=Cc2c(O)n(CCc3ccccc3)c(=O)[nH]c2=O)c(=O)n(-c2ccccc2)n1C,-1.8,0.66,-4.1*,0.099,·,·,M1 antag confirm=243*;mGluR4 antag=236
N=C1c2ccccc2CN1NC(=O)c1ccc(Br)cc1,2.1,·,·,·,·,·,
CCC(=NCc1ccc2c(c1)OCO2)c1c(O)n(C)c(=O)n(C)c1=O,-0.86,2.9*,-0.61,-0.17,12,-35,
COC(=O)C1=C(c2cc3ccccc3s2)C[C@@H]2CC[C@H]1N2C(=O)NCCNC(C)=O,·,·,·,0.61,·,·,
CCOc1ccccc1-n1c(O)c(C=Nc2ccc(N(CC)CC)cc2)c(=O)[nH]c1=O,-1.3,8.7,-1.8,-0.94,·,·,
Cn1c2ccccc2c2c(C(=O)N3CCC4(CC3)OCCO4)cn(C3CCCCC3)c(=O)c21,-0.88,4.3*,-0.67,-5.1*,-14,-54,
c1ccc(-c2nnc(C3CC(c4cccnc4)=NO3)o2)cc1 (stereo not drawn),·,·,·,-1.4,·,·,
C=CCn1c(O)c(C(CC)=NC(C)c2ccccc2)c(=O)[nH]c1=O (stereo not drawn),-0.85,·,·,0.88,·,·,
CCC(=NCc1cc(OC)cc(OC)c1)c1c(O)n(C)c(=O)n(C)c1=O,-0.82,·,·,0.42,·,·,
CCC(C)N1C(=O)NC(=O)C2(Cc3c(ccc4ccccc34)N(C)C2)C1=O (stereo not drawn),-1.1,13*,-2.1,-3.3,?,?,
CCN(CC)c1ccc(N=Cc2c(O)n(-c3ccccc3C)c(=O)[nH]c2=O)cc1,-1.7,22*,-0.55,-1.2,46,17,
COc1ccc2c(c1)c(C(=O)CN1CCN(C)CC1)c(C)n2Cc1ccccc1,1.4,2.6*,-0.47,1.1,?,-71,
